A number with no mark means an inactive call. Calls come from the whole dose curve; as a rule, active = well fitted activation curve with a large enough effect in the repeat runs; inconclusive = weak or mixed curves; inactive = flat fitted curve, though single readings scatter.
What follows are molecules tested against KiSS-1 receptor (Homo sapiens) (UniProt Q969F8) (assay: Human kisspeptin (KISS1R) small molecule agonists, calcium flux assay in KISS1R-HEK293 cells (AID 1920064)). Conditions: KISS1R-HEK293, calcium flux fluorescence, agonist; series mostly up to 76.8 µM; activation: at the top concentration.
Description: National Center for Advancing Translational Sciences [NCATS]
Division of Preclinical Innovation [DPI]
U.S. Environmental Protection Agency [EPA]
National Institutes of Environmental Health Sciences [NIEHS]
National Toxicology Program [NTP]
U.S. Food and Drug Administration [FDA]
Kisspeptin and its receptor KISS1R play key roles in mammalian reproduction due to their involvement in the onset of puberty and control of the hypothalamic-pituitary-gonadal axis such as regulates GnRH release from the hypothalamus. The kisspeptin/KISS1R system also plays a direct role in peripheral organs (including the ovary, testis, uterus, and placenta) and is implicated in reproductive diseases such as miscarriage and polycystic ovary syndrome (PCOS). Abnormal KISS1R activity is associated with abnormal puberty, infertility, endometriosis, and hormone-dependent tumors. The KISS1 receptor (KISS1R, also called GPR54), a G-protein-coupled receptor (GPCR), acts (through phospholipase C) to increase intracellular inositol trisphosphate and then release intracellular calcium stores. Cell-based KISS1R-HEK293 assay is using HEK293 cells that have been genetically engineered to express the human KISS1R, which activity can be measured by calcium signaling. A compound/drug can activate (agonist) KISS1R that can be monitored by levels of intracellular calcium.
KISS1R-HEK293 cells developed by Codex Corp contain human KISS1R gene, which was stably integrated into HEK 293 cells. The compound activation can be detected by fluorescence intensity via calcium flux assay. This cell line has been used to screen the Tox21 10K compound library to identify agonists of KISS1R.
KISS1R-Hek293 cells were dispensed at 1500 cells/4uL/well in 1536-well black wall/clear bottom plates using a multidrop dispenser. After the assay plates were incubated at a 37 C/5% CO2 incubator for 18 hours, 4 microL of Calcium Dye Solution was added to each well. The plates were incubated at 37 C for 1 hour. And then 23 nL of compounds dissolved in DMSO, positive controls, or DMSO only was transferred to the assay plate by a pin tool station. The fluorescence intensity in the plates was measured using FDSS 7000EX kinetic plate reader with a filter set of Ex/Em=480/540 for 3 min at 1 sec intervals. Each test compound was measured at 15 concentrations and in triplicates.
% is set by controls: 0 for no effect and ±100 for the full control effect.

Sequence of KiSS-1 receptor (Homo sapiens) (Q969F8 whole entry, looked up): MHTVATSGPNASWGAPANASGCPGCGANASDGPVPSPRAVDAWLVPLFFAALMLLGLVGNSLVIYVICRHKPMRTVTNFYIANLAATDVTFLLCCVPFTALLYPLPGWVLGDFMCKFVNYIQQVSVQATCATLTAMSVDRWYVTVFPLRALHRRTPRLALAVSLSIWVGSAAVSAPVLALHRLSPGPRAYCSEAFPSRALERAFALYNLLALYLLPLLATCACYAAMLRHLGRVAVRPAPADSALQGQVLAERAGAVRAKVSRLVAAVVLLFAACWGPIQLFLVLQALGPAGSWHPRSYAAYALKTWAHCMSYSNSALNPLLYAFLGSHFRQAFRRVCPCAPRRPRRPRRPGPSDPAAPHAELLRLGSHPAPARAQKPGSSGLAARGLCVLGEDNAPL

Row | SMILES | activation
1 | CC(=O)CC(C)C | 0.0244%
2 | CCCCCC[C@@H](CCC)C(=O)O | -0.38% [at 35.3 µM]
3 | C=C(C)C(=O)OCCN(CC)CC | -1.96%
4 | OCCN1C[C@H](O)[C@@H](O)[C@H](O)[C@H]1CO | 3.3% [at 35.3 µM]
5 | CC(C)=CC(=O)C=C(C)C | -3.47%
6 | Cc1ccc2cccnc2c1 | 0.348%
7 | Clc1ccnc(Cl)n1 | -1.98%
8 | C[C@H]1NCc2cc(-c3ccc4c(=O)c(C(=O)O)cn(C5CC5)c4c3OC(F)F)ccc21 | -1.09% [at 15.8 µM]
9 | C=C(C)C(=O)OCCCC | 0.0387%
10 | ClC1=C(Cl)C1(Cl)Cl | -2.27%
11 | CCCCC(CC)CN1C(=O)C2C3C=CC(C3)C2C1=O (stereo not given) | 3.46%
12 | NC(=O)C(=O)N/N=C/c1ccc([N+](=O)[O-])o1 | -0.9% [at 35.3 µM]
13 | COc1cccc(O)c1 | -3.58%
14 | Clc1ccc(C(Cn2ccnc2)OCc2c(Cl)cccc2Cl)c(Cl)c1 (stereo not given) | -0.539% [at 35.3 µM]
15 | C#CC(C)(CC)OC(=O)c1ccccc1C(=O)O (stereo not given) | -0.0224% [at 35.3 µM]
16 | CCOC(=O)[C@H](CCc1ccccc1)N[C@@H](C)C(=O)N1Cc2cc(OC)c(OC)cc2C[C@H]1C(=O)O | -1.47% [at 35.3 µM]
17 | CN(C)CCc1c[nH]c2ccc(C[C@H]3COC(=O)N3)cc12 | 0.552% [at 35.3 µM]
18 | CCN1CC(CCN2CCOCC2)C(c2ccccc2)(c2ccccc2)C1=O (stereo not given) | 0.0032% [at 35.3 µM]
19 | COc1cc(OC)nc(NC(=O)NS(=O)(=O)Nc2ccccc2C(=O)N(C)C)n1 | -5.25%
20 | CC1=CC(=O)CC(C)(C)C1(O)/C=C/C(C)=C\C(=O)O (stereo not given) | -2.26%

Row | SMILES | activation
21 | CC(C)(O)CCC(C)(C)O | 1.57%
22 | CCCCCC[C@@H](O)C/C=C\CCCCCCCC(=O)OCC(O)CO (stereo not given in full) | 1.41%
23 | CCCCOc1ccc(C(=O)CCN2CCCCC2)cc1 | 4.84% [at 35.3 µM]
24 | CC(=O)Nc1ccc(S(=O)(=O)Nc2cc(C)on2)cc1 | -0.181% [at 35.3 µM]
25 | CC(=O)CCCCn1c(=O)c2c(ncn2C)n(C)c1=O | -0.227% [at 35.3 µM]
26 | C#Cc1ccc(-c2ccccc2F)cc1 | -0.956% [at 35.3 µM]
27 | N#Cc1ccc(C/C(=N/NC(=O)Nc2ccc(OC(F)(F)F)cc2)c2cccc(C(F)(F)F)c2)cc1 | 9.87%
28 | CCC(=O)O[C@]1(C(=O)SCF)[C@H](C)C[C@H]2[C@@H]3C[C@H](F)C4=CC(=O)C=C[C@]4(C)[C@@]3(F)[C@@H](O)C[C@@]21C | 0.165% [at 35.3 µM]
29 | NS(=O)(=O)c1cc2c(cc1C(F)(F)F)NCNS2(=O)=O | 0.827% [at 35.3 µM]
30 | CCCc1ccc(O)c(OC)c1 | 0.266%
31 | O=C1c2ccccc2C(=O)C1c1ccccc1 | -1.47% [at 35.3 µM]
32 | OCc1ccccn1 | 6.45% [at 35.3 µM]
33 | COC(=O)c1ccccc1Cl | -0.972%
34 | C=C1C(CCl)(CCl)C2(Cl)C(Cl)C(Cl)C1(Cl)C2(Cl)Cl (stereo not given) | 0.399%
35 | CCN1CCCC1CNC(=O)c1cc(S(=O)(=O)CC)c(N)cc1OC (stereo not given) | 0.341% [at 35.3 µM]
36 | NS(=O)(=O)c1cc(-c2nn[nH]n2)c(NCc2cccs2)cc1Cl | -2.46% [at 35.3 µM]
37 | C=C(C)CCO | 0.282%
38 | C[C@H](CCC(=O)NCC(=O)O)[C@H]1CC[C@H]2[C@@H]3[C@H](O)C[C@@H]4C[C@H](O)CC[C@]4(C)[C@H]3C[C@H](O)[C@]12C | 2.02%
39 | CN(C)CCCSc1ccccc1NC(=O)/C=C/c1ccccc1 | 0.356% [at 35.3 µM]
40 | CCOC(=O)c1cccnc1 | -0.637% [at 35.3 µM]

Reference: PubChem BioAssay (Tox21)
